HSF1 inhib = HSF1 inhibitors in luciferase reporter cells, primary screen, cell-based, NIH3T3, luminescence | NIH3T3-HGL HSE-luciferase, MG132-induced, luminescence 8 h; stronger effect = lower value | AID 2098, 2009 | 300,000 compounds, 0.77% hits | activity change, negative = inhibition, % at 7.5 µM (by protocol);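 active means more than half of replicate wells show activity change below -50%, luminescence cut by over half; inconclusive means some wells, but at most half, below -50%; inactive means no replicate well below -50%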;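 further: luciferase reports HSF-1 transcriptional activity via heat shock element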
HSF-1 act = HSF-1 activators, primary screen, NIH3T3-HGL cells, MG132 stress, luminescence, single point | NIH3T3-HGL HSF-1 luciferase reporter, 8 h; 100% = twice DMSO control signal | activation, % at 9 µM | 300,000 compounds, 1.7% hits;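 active means mean replicate activation of at least 50% with a set share of replicates each reaching 50%; inconclusive means only one of those two conditions met; inactive means mean below 50% and too few replicates reaching it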
Vif inh = HIV Vif self-association inhibitors, primary screen, imaging, HEK293T, single point. HEK293T cells, Vif self-association by quenched fluorescence, 24 h. inhibition, % at 7.49 µM. 340,000 compounds, 0.35% hits. AID 602346, 2012; in the data active means inhibition above about 50%, passing the limit was not always enough; inconclusive means no clear call, values can overlap the other calls; inactive means below about 31%
esBAF inh = Bmi1 luciferase reporter increase in mESCs, primary screen, esBAF inhibitor project, mouse ES cells, Bmi1 luciferase knock-in, single point | reporter increase, % at 12.5 µM | 24 h; 100% = twice the neutral-well signal | AID 602393, 2012 | 350,000 compounds, 2% hits; in the data active means activation above about 40%; inconclusive means no clear call, values can overlap the other calls;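 further: a rise in the Bmi1 reporter signal indicates esBAF inhibition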
Of the large screens only hits and unclear results are named; the others gave an inactive call. Only some compounds are listed: those with a hit (about 3.4% of all), similar ones and a draw of the others.

C[C@@H]1CN([C@@H](C)CO)C(=O)c2cc(C#CCN(C)C)cnc2O[C@H]1CN(C)C(=O)CN1CCOCC1	none (no result: HSF1 inhib, HSF-1 act, Vif inh)
Cc1ccc(S(=O)(=O)N(C)C[C@@H]2Oc3ccc(NC(=O)Nc4ccc5c(c4)OCO5)cc3C(=O)N([C@H](C)CO)C[C@@H]2C)cc1	none (no result: HSF1 inhib, HSF-1 act, Vif inh)
O=C(OCC1OC(n2ncc(=O)[nH]c2=O)C(OC(=O)c2ccccc2)C1OC(=O)c1ccccc1)c1ccccc1 (stereo unspecified)	none
CCn1c(O)c(C=Nc2ccccc2)oc1=S	HSF1 inhib -67.2
CCOC(=O)N1CCN(C(=O)c2ccc3nc(N4CCC(C)CC4)sc3c2)CC1	esBAF inh 58 (no result: Vif inh)
CN(C)c1ccc(/C=N\NC(=O)c2cccc3cc[nH]c23)cc1	esBAF inh 54
CC1CCCN(Cc2c(O)ccc3c(=O)c(-c4nc5ccccc5s4)c(N)oc23)C1 (stereo unspecified)	none
COc1ccc(S(=O)(=O)N(C)C[C@@H]2OCCCC[C@H](C)Oc3ccc(N(C)C)cc3C(=O)N([C@@H](C)CO)C[C@@H]2C)cc1	none (no result: HSF1 inhib, HSF-1 act, Vif inh)
Cc1cc(C)cc(NC(=S)Nc2cccc3cnccc23)c1	none (no result: HSF1 inhib, HSF-1 act, esBAF inh)
CC1(C)CC(=O)C2=C(C1)N(Cc1ccco1)C(=O)NC2(C(F)(F)F)C(F)(F)F	Vif inh 54 (no result: HSF1 inhib, HSF-1 act)
COC(=O)CSc1nc2cc(C)cc(C)c2cc1C#N	none (no result: Vif inh)
COc1ccc(C2C(C(C)=O)=C(O)C(=O)N2c2ccc(C)cc2)cc1 (stereo unspecified)	HSF-1 act 61
CC(=O)N1CCN(c2ccc(NC(=O)c3cccc(C)c3)cc2)CC1	none
C[C@@H]1CN([C@H](C)CO)C(=O)c2c(c3ccccc3n2C)-c2ccccc2CO[C@@H]1CN(C)C(=O)Nc1ccc2c(c1)OCO2	none (no result: HSF1 inhib, HSF-1 act)
CC(C)n1cc(/C=N/NC(=O)COc2cccc3cccnc23)c2ccccc21	HSF-1 act 78 (no result: esBAF inh)
Cc1c(Cl)cccc1N1C(=O)CC(N(O)c2ccccc2)C1=O (stereo unspecified)	esBAF inh 60.4
CCc1c(C(=O)Nc2ccc(C)c(C)c2)[nH]c(C)c1C(C)=O	esBAF inh 70.8
COC(=O)c1cc(S(=O)(=O)NCc2ccccc2)cn1C	none
CCc1ccc(OCc2ccc(C(=O)NCc3ccccn3)o2)cc1	esBAF inh 46
CCCCCn1cnc2sc(CC)cc2c1=O	none (no result: esBAF inh)
COc1ccc(CN(C)C[C@@H]2Oc3ccc(NC(=O)Cn4cnnn4)cc3C(=O)N([C@@H](C)CO)C[C@H]2C)cc1	none (no result: HSF1 inhib, HSF-1 act, Vif inh)
CN(CC1CCCCO1)C(=O)c1cc(COc2ccc(F)cc2Cl)on1 (stereo unspecified)	esBAF inh 43.4
Cc1ccccc1S(=O)(=O)N[C@H]1CC[C@@H](CCn2cc(Cc3ccccc3)nn2)O[C@@H]1CO	none (no result: HSF1 inhib, HSF-1 act, Vif inh)
C[C@@H]1CN([C@H](C)CO)C(=O)Cc2cc(NC(=O)NC3CCCCC3)ccc2O[C@@H]1CN(C)Cc1ccc(C(F)(F)F)cc1	none (no result: HSF1 inhib, HSF-1 act, Vif inh)
COc1cc(SC)ccc1C(=O)Nc1ccc2c(c1)CCC2	HSF-1 act 93, esBAF inh 47
Cc1ccc(F)cc1NC(=O)CCNC(=O)c1ccc([N+](=O)[O-])cc1	HSF1 inhib -67.9
NS(=O)(=O)c1cccc(NC(=O)CSc2nc3ccccc3c(=O)n2CC2CCCO2)c1 (stereo unspecified)	none (no result: HSF1 inhib, HSF-1 act)
C[C@@H]1CCCCO[C@@H](CN(C)C(=O)Nc2ccc3c(c2)OCO3)[C@H](C)CN([C@H](C)CO)C(=O)c2cc(NC(=O)Nc3ccccc3)ccc2O1	none (no result: HSF1 inhib, HSF-1 act, Vif inh)
OC1c2cc(Br)ccc2N=C2CCCCCN21 (stereo unspecified)	esBAF inh 44 (no result: HSF1 inhib, HSF-1 act)
CC(C)NC(=O)Nc1ccc2c(c1)CC(=O)N([C@H](C)CO)C[C@@H](C)[C@@H](CN(C)S(C)(=O)=O)O2	none (no result: HSF1 inhib, HSF-1 act, Vif inh)
COC(=O)Cn1c(SCc2ccccc2)nc2ccccc21	esBAF inh 48.5
O=C(/C=C/c1ccccc1)c1c[nH]c2ccccc12	HSF-1 act 110.8
COc1cccc(NC(=O)Cn2nnc(C(=O)Nc3ccccc3)c2N)c1	none (no result: esBAF inh)
C[C@@H]1CN([C@H](C)CO)C(=O)c2cc(NC(=O)Nc3ccccc3)ccc2O[C@@H](C)CCCCO[C@H]1CN(C)S(=O)(=O)c1ccc(Cl)cc1	none (no result: HSF1 inhib, HSF-1 act, Vif inh)
COc1cc(NC(=O)CC(C)C)ccc1NC(=O)c1ccco1	HSF-1 act 54
COc1ccc(/C=C/C(=O)O)cc1S(=O)(=O)N1CCCc2ccccc21	none
Cc1noc(C)c1S(=O)(=O)N(C)C[C@H]1OCc2ccccc2-c2c(n(C)c3ccccc23)C(=O)N([C@H](C)CO)C[C@H]1C	none (no result: HSF1 inhib, HSF-1 act, Vif inh)

Screening results (PubChem BioAssay)
